PubChem BioAssay AID1852 (Sanford-Burnham Center for Chemical Genomics, 2009)
The whole screen tested about 2,500 compounds, of which about 1,100 (44%) were called active.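 Rule for the calls: active = inhibition above 50% at 4 µM in the single-point screen; inactive = inhibition of 50% or less.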 The set was probably picked from earlier hits. This is one part of the list.

assay: blockers of TNF-a NF-kB luciferase induction – cell-based, HEK293T NF-kB-Luc, luminescence, selectivity assay for NOD1/NOD2 signaling inhibitor project, primary screen (AID 1852); conditions: TNF-a induced, 14 h, at 4 µM, active compounds read high

inhibition, inactive:
O=C(O)CCSc1ncnc2sc(-c3ccccc3)cc12 43.8%, C/C(Cn1nnc([N+](=O)[O-])n1)=N\NC(=O)c1ccc(Cl)c(Cl)c1 31.3%, O=C(CN1CCN(CCC(=O)Nc2ccccc2F)CC1)Nc1ccc(Cl)cc1 2%, Cc1cccc(-n2c(SC(C)C(=O)O)nc3sc4c(c3c2=O)CCCC4)c1 (stereo not drawn) 45.4%, Cc1cccc(NC(=O)c2cccc(NS(=O)(=O)c3ccc(Cl)cc3)c2)c1 23.1%, COc1ccc(/C=C/C(=O)c2c(C)cc(C)[nH]c2=O)c2ccccc12 20.8%, O=C(Nc1ccc(CN2CCOCC2)cc1)c1ccc(-c2ccc(Cl)cc2Cl)o1 44.2%, COC(=O)C1CCN(C(=O)C2CCN(C(=O)[C@@H](NS(=O)(=O)c3ccc(C)cc3)C(C)C)CC2)CC1 15.9%, COc1ccc(NC(=O)Nc2nnc(-c3ccncc3)s2)cc1 30%, COCCN(CCOC)S(=O)(=O)c1ccc(C(=O)Nc2nc(C)c(C(C)=O)s2)cc1 -3.7%, CCN(c1ccccc1)S(=O)(=O)c1ccc(NC(=S)NC(=O)c2cccs2)cc1 43.4%, CC1(C)CC(N2CCCC2)=CC(=[N+]2CCCCCC2)C1 34%, O=C1CSC(c2cccnc2)N1CCc1ccccn1 (stereo not drawn) 0.7%, CCc1cccc(CC)c1NC(=O)CN1CCc2cc(OC)c(OC)cc2C1 23.9%, O=C(NCCc1ccccc1)C(c1cccs1)N(C(=O)CCl)c1ccc(Cl)cc1 (stereo not drawn) 24.6%, COCCn1c(SCC(=O)N2CCc3ccccc3C2)nc2cc(Cl)ccc2c1=O 13.3%, COc1ccc(S(=O)(=O)N2CCCC(C(=O)NCc3ccncc3)C2)cc1Cl (stereo not drawn) 8.9%, COc1ccc(-c2n[nH]c(C)c2-c2ccc(OC)c(OC)c2)c(O)c1 28.7%, O=C(O)c1ccc(N/N=C/c2ccc(OC(=O)c3cccc(Cl)c3)cc2)cc1 -26.3%, CCOc1ccc(NS(=O)(=O)c2cc(Cl)ccc2OC)cc1 10.6%, Cc1oc(-c2cccc3ccccc23)nc1CN1CCN(c2ncnc3ccccc23)CC1 43%, O=C1ON=C(c2ccc(Cl)cc2)/C1=C/c1ccc(O)cc1 29.2%, Cc1cc(/C=C2\SC(=S)N(C)C2=O)c(C)n1-c1cccc(O)c1 -111%, Nc1ncncc1-c1ccc2ccccc2c1 16.7%, CCN(CC)CCNC(=O)c1ccc(NC(=O)C2CCN(c3ncnc4sc(C)c(C)c34)CC2)cc1 43.8%, Cc1ccc(-n2ncc3c2CCCC3NC(=O)c2cnccn2)cc1C (stereo not drawn) 37.7%, O=C(Nc1cccc(NC(=O)c2sc3ccccc3c2Cl)c1)c1ccco1 -117%, Cc1ccc(NC(=O)c2nc(S(=O)(=O)Cc3ccccc3C)ncc2Cl)cc1C 5.2%, COc1cccc2cc(C(=O)C3=C(O)C(=O)N(c4cc(C)on4)C3c3cccs3)oc12 (stereo not drawn) -0.9%, Cc1csc(NC(=O)c2cc([N+](=O)[O-])cc([N+](=O)[O-])c2)n1 -6.5%, Cc1c(/C=N/NC(=O)c2ccccc2O)c2ccccn2c1C(=O)c1ccc(F)cc1 21.3%, CN(C1=C(NC(=O)c2ccc(Cl)cc2)C(=O)c2ccccc2C1=O)c1ccccc1 21.3%, COc1ccc(CC(=O)N(Cc2ccccc2)c2ccccc2)cc1S(=O)(=O)N1CCOCC1 13.5%, COc1ccc(-c2cn[nH]c2-c2ccc(OCc3ccccc3F)cc2O)cc1OC -1.5%, Clc1ccccc1Cc1noc(CN2CCN(c3cnccn3)CC2)n1 7.7%, COc1ccc(CCNC(=O)c2ccc3c(c2)N(Cc2ccccc2)CCS3)cc1OC -41.1%, COc1ccc(C)cc1NC(=O)CSc1ccc(-c2sc(C)nc2C)nn1 21.8%, COc1cc(OC)c(OC)cc1/C=C1\CC(C)C/C(=C\c2cc(OC)c(OC)cc2OC)C1=O (stereo not drawn) 32.3%, O=C(COC(=O)/C=C/C(=O)OCC(=O)Nc1ccccc1F)Nc1ccccc1F 33.2%, O=C(Nc1ccc(S(=O)(=O)N2CCOCC2)cc1)c1cc(-c2cc(Cl)ccc2O)n[nH]1 -2.1%, CN(C)c1ccc(-c2noc(C3CCN(S(=O)(=O)c4cccc(Cl)c4)CC3)n2)cc1 31%, CCOC(=O)C1=C(Cc2ccc(Cl)cc2)C(=O)c2ccccc2C1=O 7.7%, CCN(c1ccccc1)S(=O)(=O)c1ccc(NC(=O)c2nc(S(C)(=O)=O)ncc2Cl)cc1 30%, COc1ccccc1-c1nnc(SCC(=O)Nc2nc(-c3ccccc3)cs2)n1C 31.2%, O=S(=O)(Nc1nc(-c2sccc2Cl)cs1)c1cc(Cl)ccc1Cl 34.1%, CCOC(=O)c1ccc(NC(=O)C2CCCN(S(=O)(=O)c3ccc(F)cc3)C2)cc1 (stereo not drawn) -6.1%, NC(=S)N=Nc1c(O)n(Cc2ccc(Br)cc2)c2ccccc12 -15.1%, Cc1ccc(NS(=O)(=O)c2ccc3c(c2)C(=O)c2ccccc2C3=O)c(C)c1 2.1%, CCn1c(SCC(=O)Nc2ccc(OC)cc2)nc2nc3c(cc2c1=O)CCCC3 -16.7%, Cn1c(Sc2ccc(Cl)cc2)c(C=O)c2ccccc21 34.4%, CCn1c(=O)cc(SCC(=O)Nc2ccc(C)cn2)c2ccccc21 35.4%

inhibition, active:
NC(=O)c1nsc(C(=O)N(c2ccccc2F)C(C(=O)NCc2ccc(F)cc2)c2ccc(O)cc2)c1N (stereo not drawn) 69.7%, Cc1ccc(S(=O)(=O)Nc2cccc3ncccc23)s1 96.4%, COc1cc(/C=C2\SC(=N)N(c3ccc(F)cc3)C2=O)ccc1O 51.1%, O=C(Oc1c(-c2ccccc2)c(=O)n2c3c(cccc13)CC2)c1ccccc1 75.1%, COc1ccc(NC(=O)/C(Cl)=C(/Cl)S(=O)Cc2ccccc2Cl)cn1 (stereo not drawn) 98.2%, O=C1C(=O)c2ccc(-c3ccccc3)cc2-c2ccccc21 102%, Cc1cc(C)cc(NC(=O)CSc2nnc(Cc3cccn3C)n2-c2ccc(F)cc2)c1 59.6%, Cc1cccc(-n2c(SCC(=O)N3CCC(C(=O)O)CC3)nc3ccccc3c2=O)c1C 74.3%, COc1ccc(C(=O)c2c(C(F)(F)F)oc3c2C(=O)c2ccccc2C3=O)cc1 100%, CCc1ccc(S(=O)(=O)/N=C2\C=C(Nc3cccc(C(=O)O)c3)C(=O)c3ccccc32)cc1 107%, CCOc1ccc2nc(SCc3ccc(CC(=O)O)cc3)c(C#N)cc2c1 64.6%, Cc1ccccc1-c1nc(CSc2nc3c(c(=O)[nH]2)CCC3)c(C)o1 59.5%, CCn1cc([N+](=O)[O-])c(C(=O)N2N=C(c3ccc(OC)cc3OC)CC2c2ccccc2O)n1 (stereo not drawn) 86.6%, Cc1ccc(C(=O)N/N=C/c2c(O)ccc3ccccc23)cn1 73.2%, COc1cc(NC(=O)c2ccccc2NS(=O)(=O)c2ccc(Cl)s2)cc(OC)c1 84.9%, Nc1c(Cl)ncnc1N/N=C/c1ccccn1 109%, Cc1ccc(N=c2oc3cc(O)ccc3cc2C(N)=O)cc1 72.5%, O=C1c2ccccc2S(=O)(=O)N1Cc1nc2ccccc2s1 53.2%, CCN(CC)S(=O)(=O)c1ccc(C(=O)Nc2ccc(Cc3ccncc3)cc2)cc1 63%, COc1ccc(-c2n(Cc3ccccc3)c3ccccc3[n+]2Cc2ccccc2)cc1 53.1%, Fc1ccc(NC(=S)N2CCCN(c3ccc(C(F)(F)F)cn3)CC2)c(F)c1 55.6%, O=C(CSc1n[nH]c(-c2ccccn2)n1)Nc1cccc(Cl)c1 81.4%, O=C(Cn1ncc(Cl)c(Cl)c1=O)c1ccc(Cl)cc1 75.4%, O=c1oc2ccc(Br)cc2cc1S(=O)(=O)c1ccc(F)cc1 68%, O=c1c2ccccc2nc(/C=C/c2cc(Br)ccc2O)n1CCCO 59%, COc1cc(/C=C2/SC(=Nc3ccc(O)cc3)NC2=O)ccc1O 89.8%, CC(=O)c1cn(CCOc2cc(C)ccc2C)c2ccccc12 60.4%, CCc1ccc(S(=O)(=O)/N=C2\C=C(Nc3ccc(O)cc3)C(=O)c3ccccc32)cc1 106%, O=S(=O)(Nc1nc2ccccc2nc1N1CCN(c2ccccc2F)CC1)c1ccc(Cl)cc1 86.2%, COc1ccc(NC(=O)/C(Cl)=C(/Cl)S(=O)(=O)Cc2ccc(C)cc2)cn1 108%, COc1cc(SC)ccc1C(=O)Nc1nc2ccccc2[nH]1 103%, O=C(N/N=C/c1ccccn1)c1cc(-c2ccc(Br)cc2)nc2ccccc12 105%, COc1cccc(N(C(=O)CCl)C(C(=O)NCCc2ccccc2)c2cccs2)c1 (stereo not drawn) 81.5%, CC1C/C(=C/c2ccccn2)C(=O)/C(=C/c2ccccn2)C1 (stereo not drawn) 96.2%, O=C(N/N=C/c1cccc2cccnc12)c1ccccc1O 53.1%, COCCn1c(C)cc(C(=O)COc2ccc(C)nc2[N+](=O)[O-])c1C 79.2%, COc1cc(C(=O)N/N=C(\c2ccccc2)c2ccccn2)cc(OC)c1OC 64%, O=C(N/N=C/c1c(O)ccc2ccccc12)c1ccc(CO)nc1 96.6%, CCOC(=O)C1CCN(C(=O)Cn2cnc3sc(C)c(S(=O)(=O)N4CCC(C)CC4)c3c2=O)CC1 55.3%, O=C(Nc1ccccc1C(=O)O)c1cccc(NS(=O)(=O)c2ccc(Br)cc2)c1 55.5%, O=C(Nc1nc2ccc([N+](=O)[O-])cc2s1)c1ccc(S(=O)(=O)N2CCCc3ccccc32)cc1 68.8%, CCOc1cc(/C=C2\CN(CC)C/C(=C\c3ccc(O)c(OCC)c3)C2=O)ccc1O 96.7%
